Results on nine molecules are retold here after PubChem BioAssay (NCATS).

A short description of experiment [1]: Cell Viability - Jurkat (AID 426;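 active = dose-dependent loss of cell ATP signal giving a full or clear fitted curve, ranked by lower potency value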;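 note: potency is the fitted concentration of half-maximal effect; cells exposed to compound for 40 hours at 37 °C before ATP read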). The following applies: qHTS. Summed up: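 Cells of the human T-cell leukemia line Jurkat (E6-1) are seeded at 5000 per well, treated with compound across a concentration range for 40 hours at 37 °C, then lysed with CellTiter-Glo; luminescence reports ATP.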
Experiment [2] can be described thus: Cell Viability - N2a (AID 540).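 Note: cells exposed to compound for 40 h at 37 °C; plate controls were DMSO alone for no effect and tamoxifen control for full effect; nearly all actives have a fitted effect of over 45% in size.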 The conditions noted are these: N2a mouse neuroblastoma cell viability; activity change, negative = cytotoxicity: at 92.2 µM (top of the series). Summed up: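 Cytotoxicity was scored as loss of cellular ATP in N2a cells, a mouse neuroblastoma line. Compounds are applied in a qHTS concentration series for 40 hr at 37 °C.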
Experiment [3] in a line: Cellular Toxicity (caspase-3) HepG2 (AID 654).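 Note: cells exposed to compound for 16 hours before reading; 0% = DMSO alone and 100% = caspase signal from 100 µM tamoxifen.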 The following applies: HepG2 caspase-3 activation, luminescence, 0% = DMSO only, 100% = tamoxifen; series mostly up to 92.2 µM. Summed up:
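Caspase 3/7 activation in HepG2 is measured as rising luminescence after a 16 hr treatment at 37 °C. Values are scaled between DMSO basal and 100 uM tamoxifen, and AC50 is fitted with the Hill equation.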

Experiment [4] in a line: Cellular Toxicity (caspase-3) H-4-II-E (AID 663).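 Note: cells exposed to compound for 16 hr before readout.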 The following applies: H-4-II-E rat hepatoma; Potency: caspase-3 activation; series mostly up to 92.2 µM. Summed up: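 Caspase 3/7 activation measured in H-4-II-E cells in complete culture medium after 16 hr treatment at 37 °C, using luciferase-coupled substrate readout; AC50 values come from Hill-equation fits of normalized concentration-response data.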

Experiment [5] in a line: MultiTox-Fluor Cytotoxicity Assay - LYMP1-001 - Live Cells (AID 947).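 Note: 0% = DMSO only and full inhibition = tetraoctylammonium bromide control.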 The following applies: LYMP1-001 lymphoblastoid cells, live-cell protease fluorescence viability; series mostly up to 92.2 µM.
The nature of experiment [6]: MultiTox-Fluor Cytotoxicity Assay - LYMP1-002 - Dead Cells (AID 960).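 Note: 0% = DMSO and 100% = tetraoctylammonium bromide; nearly all actives have a fitted effect of over 60% in size.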 The conditions noted are these: LYMP1-002 lymphoblastoid cells, dead-cell protease fluorescence; series mostly up to 46.1 µM. An outline of the steps:
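Cells were plated, rested 5 hr, then treated with compound dilution series for 16 hr at 37 C. After adding substrate reagent and 60 min at room temperature, dead-cell protease fluorescence gave concentration-response curves fitted by the Hill equation.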

Experiment [7] can be described thus: MultiTox-Fluor Cytotoxicity Assay - LYMP1-003 - Live Cells (AID 962).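 Note: 0% = DMSO only and full loss = 92 µM tetraoctylammonium bromide; cytotoxic hits lower the live-cell protease signal.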 The following applies: LYMP1-003 lymphoblastoid cells, MultiTox-Fluor live-cell protease fluorescence; series mostly up to 92.2 µM. Summed up: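 Acute cytotoxicity is scored as a drop in live-cell protease activity in human lymphoblastoid LYMP1-003 cells after 16 hr compound exposure at 37 C. AC50 values come from Hill-equation modelling of concentration-response data.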

Experiment [8] in a line: Cell Viability - LYMP2-005 (AID 967). Note: potency is the fitted concentration of half-maximal effect. The following applies: LYMP2-005 lymphoblastoid cell viability; series mostly up to 92.2 µM. An outline of the steps: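 CellTiter-Glo luminescence (cellular ATP) read-out; LYMP2-005 lymphoblastoid cells, 2500/well, 5 h pre-incubation, then 24 h compound exposure at 37 C in complete medium. Tetraoctylammonium bromide positive control; AC50 by standard Hill fit.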

The nature of experiment [9]: Cell Viability - LYMP2-009 (AID 968). Note: nearly all actives have a fitted effect of over 55% in size. Note: potency is the fitted concentration of half-maximal effect. The following applies: LYMP2-009 lymphoblastoid cell viability; series mostly up to 92.2 µM.
Experiment [10] in a line: Cell Viability - LYMP2-012 (AID 982).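 For activity change, negative = cytotoxicity: 0% = DMSO only and full loss = 92 µM tetraoctylammonium bromide.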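 Note: cellular ATP by luciferase luminescence where a drop means cytotoxicity; cells exposed to compound for one day before reading; nearly all actives have a fitted effect of over 55% in size.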 Note: potency is the fitted concentration of half-maximal effect. The following applies: LYMP2-012 lymphoblastoid cell viability qHTS; series mostly up to 92.2 µM. Background: Quantitative high-throughput screening tests each substance at several concentrations.
Experiment [11] is described as follows: Cell Viability - LYMP2-018 (AID 985).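 Note: compound exposure lasted 24 hr at 37 °C; plate controls were DMSO only for no effect and tetraoctylammonium bromide at 92 µM for full effect; nearly all actives have a fitted effect of over 50% in size.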 The following applies: LYMP2-018 lymphoblastoid cells, viability (qHTS); series mostly up to 92.2 µM. An outline of the steps:
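Seed 2500 lymphoblastoid cells per well, incubate 5 hr at 37 C, add compound and incubate 24 hr at 37 C, add CellTiter-Glo, wait 30 min at room temperature, then read luminescence.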

A short description of experiment [12]: Cell Viability - LYMP2-024 (AID 988).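 For activity change, negative = cytotoxicity: plate controls were DMSO only for no effect and 92 µM tetraoctylammonium bromide for full effect.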 Note: nearly all actives have a fitted effect of over 60% in size. Note: potency is the fitted concentration of half-maximal effect. The following applies: LYMP2-024 lymphoblastoid cell viability; series mostly up to 92.2 µM. Summed up:
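qHTS cytotoxicity, human lymphoblastoid line, complete medium; 24 h cpd treatment, 37 C; CellTiter-Glo ATP luminescence readout; tetraoctylammonium bromide positive control; AC50 via Hill fit.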

The target of experiment [13] is Vitamin D3 receptor (Homo sapiens) (UniProt P11473). Kind of experiment: qHTS assay for small molecule antagonists of vitamin D receptor signaling (AID 588541; calls by dose curve;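 note: receptor activated by calcitriol during compound treatment; % is set by controls: 0 for no effect and ±100 for the full control effect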). The following applies: HEK293T VDR-UAS-bla, beta-lactamase ratio, antagonist mode; series mostly up to 76.7 µM. Summed up:
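VDR-UAS-bla HEK293T cells (2000/well, 2% charcoal-stripped FBS) were treated with titrated compounds plus 1-alpha,25-dihydroxyvitamin D3 (50 nM or 3 nM final) for 16 h at 37 C. CCF4 beta-lactamase fluorescence was read; Hill fits gave IC50.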

The target in experiment [14] is Thyroid hormone receptor beta (Homo sapiens) (UniProt P10828). Description: qHTS assay for small molecule agonists of thyroid hormone receptor beta signaling (AID 588545; calls by dose curve;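 note: 0% = DMSO only and 100% = 10 nM T3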). The conditions noted are these: TR-UAS-bla GripTite HEK 293, beta-lactamase ratio, agonist mode, 18 h; series mostly up to 76.7 µM. An outline of the steps:
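Efficacy and EC50 values derive from Hill fits of qHTS titration data, normalized to 10 nM T3 and DMSO-only wells. HEK 293 reporter cells were stimulated for 18 hrs at 37 C, with beta-lactamase activity measured by CCF4 fluorescence.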

Experiment [15] is described as follows: qHTS assay for small molecule antagonists of retinoid X receptor alpha signaling (AID 588546; active = well fitted inhibition curve with a large enough effect in the signal ratio, with a control signal flat, not every such curve was filed as active; the % refers to the signal ratio;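 note: cells stimulated with 9-cis-retinoic acid as agonist; % is set by controls: 0 for no effect and ±100 for the full control effect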). The conditions noted are these: HEK293T RXRa-UAS-bla, beta-lactamase ratio, antagonist mode; measured here: W530 green channel, cytotoxicity proxy. An outline of the steps:
(§1)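 Beta-lactamase reporter inhibition, read as CCF4 fluorescence ratio (ex 405, em 460/530 nm) after 2 h at RT. HEK293T UAS-bla cells, 2500/well, were stimulated with 9-cis-RA at 500 or 100 nM final alongside test compound for 18 h at 37 C.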

The target in experiment [16] is Retinoic acid receptor RXR-alpha (Homo sapiens) (UniProt P19793). Described as above. The following applies: HEK293T RXRa-UAS-bla, beta-lactamase ratio, antagonist mode. An outline of the steps:
as §1

The nature of experiment [17]: qHTS assay for small molecule antagonists of the retinoid-related orphan receptor gamma (ROR-gamma) signaling pathway - cell viability counter screen (AID 720652; active = well fitted curve in the direction sought with a large enough effect in the repeat runs; an effect the other way counts as inactive or inconclusive;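 note: CHO reporter cells with doxycycline-induced ROR-gamma expression; compound exposure lasted 16 hr before ATP read; % is set by controls: 0 for no effect and ±100 for the full control effect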). The following applies: RORgamma reporter cell line viability counter screen; series mostly up to 92.2 µM. Summed up: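 Steps: seed CHO cells bearing TET-inducible ROR and ROR response element-luciferase; rest 5 hr at 37 C; add compound, then doxycycline; incubate 16 hr; add CellTiter-Glo and read luminescence as ATP-based viability.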

Experiment [18] can be described thus: qHTS assay for small molecule agonists of the antioxidant response element (ARE) signaling pathway measured by Nrf2-dependant transcriptional activity - cell viability counter screen (AID 720653; active = well fitted curve in the direction sought with a large enough effect in the repeat runs; an effect the other way counts as inactive or inconclusive; note: % is set by controls: 0 for no effect and ±100 for the full control effect). The conditions noted are these: ARE-bla HepG2 viability, CellTiter-Glo ATP luminescence, 16 h; stronger effect = lower value. Summed up: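 ARE-bla HepG2 cells (2,000/well) rested 5 hrs at 37C/5% CO2, then exposed to compounds in DMSO for 16 hrs. Viability was read in the same wells as intracellular ATP by luminescence, 30 min at room temperature after reagent addition.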

A short description of experiment [19]: qHTS assay for small molecule activators of the human pregnane X receptor (PXR) signaling pathway (AID 720659; call rule not given here; note: 0% is about no effect). The following applies: DPX-2 HepG2 CYP3A4-luciferase, 24 h; series mostly up to 92.3 µM.
The target of experiment [20] is Nuclear receptor ROR-gamma (Homo sapiens) (UniProt P51449). Kind of experiment: qHTS assay for small molecule antagonists of the retinoid-related orphan receptor gamma (ROR-gamma) signaling pathway (AID 651802). Note: nearly all actives have a fitted effect of over 60% in size. Note: potency is the fitted concentration of half-maximal effect. The conditions noted are these: ROR-gamma antagonist cell reporter assay; series mostly up to 92.2 µM. An outline of the steps:
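Steps: cells dispensed; compound or DMSO transferred by pin tool; doxycycline added to induce the ROR response element-driven luciferase; plates held 16hr at 37C; ONE-Glo added and luminescence measured.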

Molecules are shown by their SMILES. Where “and” joins values, the source holds several entries; their conditions need not be identical. Equal entries are not always repeated. Results filed as inconclusive are left out. Calls of active or inactive are those of the source. Unless noted, calls come from the whole dose curve; as a rule, active = well fitted curve in the direction sought with a large enough effect; inconclusive = small, poorly fitted or top-dose-only effect, or another doubt; inactive = no such curve, though single readings can be large; an effect the other way counts as inactive or inconclusive. Bounds are passed on as bounds.

Sequence of Vitamin D3 receptor (Homo sapiens) (P11473 whole entry, looked up): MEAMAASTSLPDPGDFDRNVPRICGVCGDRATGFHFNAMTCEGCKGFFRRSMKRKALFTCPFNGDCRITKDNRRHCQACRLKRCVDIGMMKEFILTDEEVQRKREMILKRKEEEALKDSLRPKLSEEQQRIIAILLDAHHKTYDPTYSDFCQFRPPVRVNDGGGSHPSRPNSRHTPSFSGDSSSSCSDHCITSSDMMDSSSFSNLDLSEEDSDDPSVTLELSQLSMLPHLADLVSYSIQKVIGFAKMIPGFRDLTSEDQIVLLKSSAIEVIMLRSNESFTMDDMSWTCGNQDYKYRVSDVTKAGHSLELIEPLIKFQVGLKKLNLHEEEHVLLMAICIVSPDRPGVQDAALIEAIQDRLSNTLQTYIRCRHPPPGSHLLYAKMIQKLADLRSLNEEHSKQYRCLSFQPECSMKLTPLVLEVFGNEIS
Sequence of Retinoic acid receptor RXR-alpha (Homo sapiens) (P19793 whole entry, looked up): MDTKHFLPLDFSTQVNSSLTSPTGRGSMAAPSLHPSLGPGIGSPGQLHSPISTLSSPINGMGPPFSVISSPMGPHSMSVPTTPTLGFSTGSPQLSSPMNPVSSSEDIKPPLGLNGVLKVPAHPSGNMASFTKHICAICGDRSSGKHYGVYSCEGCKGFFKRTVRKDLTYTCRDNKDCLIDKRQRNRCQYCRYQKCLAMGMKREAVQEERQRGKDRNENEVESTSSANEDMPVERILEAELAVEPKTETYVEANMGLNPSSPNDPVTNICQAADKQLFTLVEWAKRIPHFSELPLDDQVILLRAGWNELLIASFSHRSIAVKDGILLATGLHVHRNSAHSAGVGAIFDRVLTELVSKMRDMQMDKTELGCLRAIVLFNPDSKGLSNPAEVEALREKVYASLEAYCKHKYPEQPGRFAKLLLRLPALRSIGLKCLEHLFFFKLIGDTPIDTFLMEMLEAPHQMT
Sequence of Thyroid hormone receptor beta (Homo sapiens) (P10828 whole entry, looked up): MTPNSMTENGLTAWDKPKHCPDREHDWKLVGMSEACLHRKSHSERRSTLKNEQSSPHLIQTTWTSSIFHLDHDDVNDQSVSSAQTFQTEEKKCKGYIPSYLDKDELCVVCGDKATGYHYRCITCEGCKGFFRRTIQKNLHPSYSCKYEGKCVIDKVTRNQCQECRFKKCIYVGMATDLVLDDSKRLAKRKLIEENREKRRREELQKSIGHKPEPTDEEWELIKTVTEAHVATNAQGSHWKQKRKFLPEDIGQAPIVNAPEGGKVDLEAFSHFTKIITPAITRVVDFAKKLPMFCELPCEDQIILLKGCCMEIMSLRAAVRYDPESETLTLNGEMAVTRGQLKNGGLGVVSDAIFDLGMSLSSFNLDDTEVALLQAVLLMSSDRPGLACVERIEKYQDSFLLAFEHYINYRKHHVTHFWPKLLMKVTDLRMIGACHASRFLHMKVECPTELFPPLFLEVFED
Sequence of Nuclear receptor ROR-gamma (Homo sapiens) (P51449 whole entry, looked up): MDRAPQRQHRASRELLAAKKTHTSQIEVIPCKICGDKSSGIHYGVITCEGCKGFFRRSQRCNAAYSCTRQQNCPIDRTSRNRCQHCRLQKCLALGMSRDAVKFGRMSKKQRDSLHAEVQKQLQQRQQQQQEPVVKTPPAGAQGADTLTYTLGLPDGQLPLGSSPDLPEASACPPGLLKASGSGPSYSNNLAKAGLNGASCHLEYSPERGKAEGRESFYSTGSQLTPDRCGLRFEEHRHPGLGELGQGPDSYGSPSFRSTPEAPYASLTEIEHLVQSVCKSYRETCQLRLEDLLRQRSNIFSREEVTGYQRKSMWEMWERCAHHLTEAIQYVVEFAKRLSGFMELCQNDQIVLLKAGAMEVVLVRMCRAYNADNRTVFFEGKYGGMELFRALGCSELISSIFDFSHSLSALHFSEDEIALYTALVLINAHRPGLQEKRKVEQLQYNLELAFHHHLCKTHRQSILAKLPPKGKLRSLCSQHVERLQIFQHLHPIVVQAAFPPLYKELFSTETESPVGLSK

For the molecule `CC(C)(Cl)Cl`, in [1], the Potency is > 92 µM (inactive). The Potency result in experiment [2], in experiment [4], in experiment [6], in [8], in experiment [9] and in experiment [10] was “inactive” throughout. For the same molecule, the Potency entry in experiment [11], in experiment [12], in experiment [14] and in experiment [17] was “inactive” each time. Also, the molecule was classed as inactive in experiment [3], in [5], in experiment [7], in experiment [13] and in experiment [19]. For the same molecule, the values for the max response in [15], in [16] and in experiment [18] were -1.69%, 3.57% (inactive) and -1.91% (inactive), respectively.

With `O=C(O)c1cc(Cl)ccc1Cl`, the Potency in experiment [1] was > 92 µM (inactive). The Potency entry in experiment [2], in [6], in [8], in experiment [9], in experiment [10] and in experiment [11] was “inactive” throughout. For the same molecule, the Potency result in experiment [12], in [14], in [20] and in experiment [17] was “inactive” in each case. The call in experiment [3], in experiment [5], in experiment [7], in experiment [13] and in [19] was inactive. For the same molecule, the results for the max response in experiment [15], in experiment [16] and in experiment [18] were -9.46%, -2.77% (inactive) and -0.443% (inactive), respectively.

As for `CC(C)C#N`, the Potency in experiment [1] was > 92 µM (inactive). Also, the Potency entry in experiment [2], in [4], in [6], in experiment [8], in experiment [9] and in experiment [10] was “inactive” each time. Further, the Potency entry in experiment [11], in experiment [12], in experiment [14], in [20] and in experiment [17] was “inactive” in each case. Also, the outcome in experiment [3], in experiment [7] and in experiment [19] was inactive. Also, the max response in experiment [15] is -7.48%; in experiment [16] it was 2.91% (inactive).

Consider `Nc1ccc(Cc2ccc(N)c(Cl)c2)cc1Cl`, for which the outcome in [3], in experiment [5], in experiment [7] and in experiment [13] was inactive. Besides, the Potency entry in experiment [4], in experiment [8], in experiment [9], in [10], in experiment [11] and in experiment [12] was “inactive” in each case. For the same molecule, the Potency result in [17] is “inactive”. The results for the max response in experiment [15], in experiment [16] and in experiment [18] were -5.52%, -29.3% (inactive) and -8.13% (inactive), respectively.

Take `O=[N+]([O-])CCO`: in experiment [1], the Potency is > 92 µM (inactive). The Potency entry in experiment [2], in [4], in experiment [6], in experiment [10], in experiment [11] and in [12] was “inactive” in each case. The Potency result in experiment [14], in experiment [20] and in experiment [17] was “inactive” throughout. In addition, the call in experiment [3], in experiment [5] and in [19] was inactive. Further, the max response in [15] was 2.49%; in experiment [16], -8.95% (inactive); in experiment [18] it was -2% (inactive).

As to `N#C/C=C/C#N`, the Potency was 20.8 µM (active) in [1]; 25.1 µM (active) in experiment [8]; 31.6 µM (active) in [9]; 20 µM (active) in experiment [10]; 31.6 µM (active) in experiment [12]; 23.7 µM (active) in [20]. For the same molecule, the Potency result in experiment [6] and in [17] was “inactive” throughout. The outcome in [7] and in experiment [19] was inactive.

On to `Nc1ccc([N+](=O)[O-])cc1N`, for which the Potency result in [2], in experiment [6], in [8], in experiment [9], in [10] and in experiment [11] was “inactive” each time. Moreover, the Potency result in [12], in experiment [14] and in experiment [17] was “inactive” in each case. The molecule was called inactive in experiment [3], in experiment [5], in experiment [7] and in experiment [13]. For the same molecule, the max response in [15] is 7.14% and -1.85%; in [16], -24.9% (inactive) and -14.3% (inactive); in [18], 0.262% (inactive) and -5.88% (inactive). Besides, the Potency in [20] is 42.2 µM (active).

As to `C=CCBr`, the Potency in experiment [1] is > 92 µM (inactive). Further, the Potency result in experiment [2], in experiment [4], in experiment [8], in experiment [9], in experiment [10] and in experiment [11] was “inactive” throughout. Besides, the Potency entry in [12], in experiment [14], in [20] and in experiment [17] was “inactive” each time. Further, the result in experiment [3], in experiment [5], in experiment [7], in experiment [13] and in [19] was inactive. The max response in [15] was -4.43%; in experiment [16], 13.2% (inactive); in [18], -1.79% (inactive).

Take `Brc1cccc(-c2ccccc2)c1`: in experiment [1], the Potency is > 92 µM (inactive). The Potency entry in [2], in experiment [6], in experiment [8], in [10], in experiment [11] and in [12] was “inactive” each time. In addition, the Potency result in [14], in experiment [20] and in experiment [17] was “inactive” in each case. Also, the outcome in [3], in experiment [5], in experiment [7], in [13] and in experiment [19] was inactive. In [18], the max response was -6.68% (inactive).
